Data from PubChem BioAssay (EPA / NIEHS).
Where a structure was tested more than once in an assay, its records may differ in their call. Active and inactive are the calls of the source. The calls were made as follows: active = hit-call score of the fitted dose curve at least 0.9, where 1 is the maximum; inactive = score below 0.9.

target: CCAAT/enhancer-binding protein beta (Homo sapiens) (UniProt P17676); experiment: ATG_C_EBP_CIS: Attagene CIS-FACTORIAL HepG2 Assay for human CCAAT/Enhancer Binding Protein (C/EBP) beta (AID 2282927); settings: HepG2 Attagene cis-factorial transcription factor reporter; actives raise or lower the signal
Experimental: ATG_CIS is a cell-based, multiplexed-readout assay that uses HepG2, a human liver cell line, with measurements taken at 24 hours after chemical dosing in a 24-well plate.ATG_C_EBP_CIS is one of 52 assay component(s) measured or calculated from the ATG_CIS assay. It is designed to make measurements of mRNA induction, a form of inducible reporter, as detected with fluorescence intensity signals by Reverse transcription polymerase chain reaction (RT-PCR) and Capillary electrophoresis technology.Data from the assay component ATG_C_EBP_CIS was analyzed into 1 assay endpoint. This assay endpoint, ATG_C_EBP_CIS, was analyzed with bidirectional fitting relative to DMSO as the negative control and baseline of activity. Using a type of inducible reporter, measures of mRNA for gain or loss-of-signal activity can be used to understand the reporter gene at the transcription factor-level as they relate to the gene CEBPB. Furthermore, this assay endpoint can be referred to as a primary readout, because this assay has produced multiple assay endpoints where this one serves a reporter gene function. To generalize the intended target to other relatable targets, this assay endpoint is annotated to the dna binding intended target family, where the subfamily is basic leucine zipper.
Human liver HepG2 cells are transiently transfected with multiple reporter transcription units (MRTUs) in 6-well plates using FuGene 6 reagent (Roche; 3 ml FuGene/1 mg DNA). The MRTU constructs are regulated by a cis-regulating element (promoter). […] A major difference between the CIS and TRANS system is that in CIS activities of endogenous TFs are measured, whereas the TRANS assay evaluates changes in activities of exogenous, chimeric NR-Gal4 proteins. […] At the end of 24 hour incubation, total RNA was isolated using TriZol reagent (Invitrogen). The isolated RNA is then reverse-transcribed using oligo(dT) primer and Mo-MLV reverse transcriptase (Invitrogen) with DNAse I (Ambion) treatment for 30 min. The one-tenth of the produced cDNA was amplified by PCR using Taq DNA polymerase (Invitrogen) and two reporter sequence-specific primers. The PCR products were fluorescently labeled by primer extension with 6-arboxyfluorescein (6-FAM) 5'-labeled reporter sequence-specific primer (2 min at 95 C, 20 s at 68 C and 10 min at 72 C) and these products were digested with 5U of HpaI (New England Biolabs) for 2h at 37 C. The fragments were purified using Qiaquick PCR columns (Qiagen), analyzed on an ABI 3130xL genetic analyzer (Applied Biosystems) with peak positions identified by using a set of X-rhodamine (ROX)-labeled MapMarker1000 molecular weight standards (BioVentures). The raw capillary electrophoresis data was processed using Attagraph software (Attagene).

CCAAT/enhancer-binding protein beta (Homo sapiens), sequence (P17676 whole entry, looked up): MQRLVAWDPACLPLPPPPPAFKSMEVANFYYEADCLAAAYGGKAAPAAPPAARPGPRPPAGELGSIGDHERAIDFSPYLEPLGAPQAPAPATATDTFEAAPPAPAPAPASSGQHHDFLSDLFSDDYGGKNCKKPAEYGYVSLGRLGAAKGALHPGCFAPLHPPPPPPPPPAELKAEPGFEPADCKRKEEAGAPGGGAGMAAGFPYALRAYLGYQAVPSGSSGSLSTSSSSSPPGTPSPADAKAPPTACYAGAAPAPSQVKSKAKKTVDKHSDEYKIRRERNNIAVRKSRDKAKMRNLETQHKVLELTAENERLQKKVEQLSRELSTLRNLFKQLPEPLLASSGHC

Structure (SMILES) | outcome | AC50
Cc1cccc(N)c1N | inactive | –
O=P(OCCCl)(OCCCl)OCCCl | inactive | –
O=C(Nc1ccccc1)c1ccccc1I | inactive | –
ClCCOCCCl | inactive | –
C[C@]12C=CC3=C4CCC(=O)C=C4CC[C@H]3[C@@H]1CC[C@@H]2O | inactive | 18 µM (active)
CC(C)(C)OOC(C)(C)CCC(C)(C)OOC(C)(C)C | inactive | –
Clc1ccccc1Cl | inactive | –
CCC[CH2][Sn]([Cl])([CH2]CCC)[CH2]CCC | – | 0.097 µM (active)
[O-][Cl+]O | inactive | –
CCN(CC)CCO | inactive | –
Nc1ccc(Oc2ccc(N)cc2)cc1 | inactive | –
O=[N+]([O-])c1ccc(Oc2ccc(Cl)cc2Cl)cc1 | inactive | –
Clc1ccc(C(c2ccc(Cl)cc2)C(Cl)(Cl)Cl)cc1 | inactive | –
O=C(Oc1ccc(Br)cc1)N1CCN2CCC1CC2 | inactive | –
CN(C)[C@@H]1C(=O)C(C(N)=O)=C(O)[C@@]2(O)C(=O)C3=C(O)c4c(O)cccc4[C@@](C)(O)[C@H]3C[C@@H]12 | inactive | –
CCC(C)c1ccc(O)cc1 (stereo not given) | inactive | –
O=Cc1ccco1 | inactive | –
CNC(=O)Oc1cccc2c1OC(C)(C)C2 | inactive | –
c1ccc2c(c1)-c1cccc3cccc-2c13 | inactive | –
CCCSC(=O)N(CCC)CCC | inactive | –

Structure (SMILES) | outcome | AC50
[Cl-].[Cl-].[Hg+2] | inactive | –
Cc1ccc([N+](=O)[O-])cc1 | inactive | –
Cc1ccc(N)cc1 | inactive | –
Clc1ccc(Cl)c(Cl)c1 | inactive | –
CC(C)N(Cc1ccccc1)C(=O)C(C)(C)C | inactive | –
c1ccc(NNc2ccccc2)cc1 | inactive | –
ClC1=C(Cl)C2(Cl)C3C(Cl)C=CC3C1(Cl)C2(Cl)Cl (stereo not given) | inactive | –
CCCCOC(=O)c1ccccc1C(=O)OCc1ccccc1 | inactive | –
Cc1ccc(N)c(N)c1 | inactive | –
OCCCBr | inactive | –
c1ccc(N=Nc2ccccc2)cc1 | inactive | –
CCN(CC)N=O | inactive | –
CCOc1cccc(C2(N3CCN(c4ccccc4)CC3)CCC(C)CC2)c1 (stereo not given) | inactive | –
CCCCCCCCCCCCCN1CC(C)OC(C)C1 (stereo not given) | inactive | –
N#CC(Br)Br | inactive | –
Nc1ccc(Cl)cc1N | inactive | –
CC(O)CCO (stereo not given) | inactive | –
COC(=O)c1ccccc1N | inactive | –
Brc1ccc(Oc2ccccc2)cc1 | inactive | –
